Test results reported in the supplement of paper PMC10849652.
Targets with a hit are over-represented here; the source holds about 8,800 in all. About 0.5% of all pairs of compound and target were hits. A number with no mark means an inactive call.

Columns and labels:
Assay in all cases: log2 fold change, soluble protein after heating vs DMSO (PISA); higher = thermal stabilisation; K562 lysate, 10 uM; active = over 0.2 and 3.5 SD of the protein, either way, in both replicates (recomputed)
[1] = compound: CCCS(=O)(=O)Nc1ccc(F)c(C(=O)c2c[nH]c3ncc(-c4ccc(Cl)cc4)cc23)c1F [vemurafenib]
How it was run: (§1)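 To prepare the extract, K562 pellets were dounce-homogenised in PBS pH 7.4 with 1 mM MgCl2, giving crude material at 1 mg/mL protein. This was treated with 10 μM compound for 30 min, then heated in aliquots for 3 min over 48°C-58°C before pooling and addition of NP-40 to 0.5% at 4°C. Centrifugation at 21,000xg for 90 min left soluble protein in the supernatant, which TMTpro 16plex LC-MS/MS quantified with equalised channel sums. Results are log-two fold changes in thermal stability compared with solvent controls, from duplicates.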

[2] = compound: CCCS(=O)(=O)Nc1ccc(F)c(C(=O)c2c[nH]c3ncc(Cl)cc23)c1F
How it was run: as §1

[3] = compound: CCN(CCCOc1ccc2c(Nc3cc(CC(=O)Nc4cccc(F)c4)[nH]n3)ncnc2c1)CCOP(=O)(O)O [barasertib]
How it was run: as §1

[4] = compound: CC[C@@H]1C(=O)N(C)c2cnc(Nc3ccc(C(=O)NC4CCN(C)CC4)cc3OC)nc2N1C1CCCC1
How it was run: as §1

[5] = compound: CC[C@@H]1C(=O)N(C)c2cnc(Nc3ccc(C(=O)N[C@H]4CC[C@H](N5CCN(CC6CC6)CC5)CC4)cc3OC)nc2N1C(C)C [volasertib]
How it was run: as §1

[6] = compound: CCn1c(C(=O)N(C2CC2)C2CC2)cc2c3c(ncn3C)c(Nc3cc(C)n(C)n3)nc21
How it was run: as §1

[7] = compound: CCn1cc(-c2ccnc3[nH]c(-c4cccc(CN(C)C)c4)cc23)c(-c2ccc(NC(=O)N(C)C)cc2)n1
How it was run: as §1

[8] = compound: CN1CCC(CNc2ccc3ncc(-c4cccc(OC(F)(F)F)c4)n3n2)CC1
How it was run: as §1

[9] = compound: CN1CCN(CCOc2cc(OC3CCOCC3)c3c(Nc4c(Cl)ccc5c4OCO5)ncnc3c2)CC1 [saracatinib]
How it was run: as §1

[10] = compound: CN1CCN(c2nc(C3=C(c4c[nH]c5ccccc45)C(=O)NC3=O)c3ccccc3n2)CC1 [sotrastaurin]
How it was run: as §1

UniProt Q15366, sequence (Q15366 whole entry, looked up): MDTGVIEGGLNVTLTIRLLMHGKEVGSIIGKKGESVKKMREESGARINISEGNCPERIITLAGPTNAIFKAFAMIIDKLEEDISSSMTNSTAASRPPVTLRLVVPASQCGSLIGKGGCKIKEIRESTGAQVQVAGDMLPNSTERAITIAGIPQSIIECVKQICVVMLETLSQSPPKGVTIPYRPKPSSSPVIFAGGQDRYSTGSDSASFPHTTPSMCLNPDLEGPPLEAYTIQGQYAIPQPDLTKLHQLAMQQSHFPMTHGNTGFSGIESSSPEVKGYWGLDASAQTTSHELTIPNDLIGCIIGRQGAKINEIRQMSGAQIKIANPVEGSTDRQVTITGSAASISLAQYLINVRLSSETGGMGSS
UniProt P78527, sequence (P78527 whole entry, looked up): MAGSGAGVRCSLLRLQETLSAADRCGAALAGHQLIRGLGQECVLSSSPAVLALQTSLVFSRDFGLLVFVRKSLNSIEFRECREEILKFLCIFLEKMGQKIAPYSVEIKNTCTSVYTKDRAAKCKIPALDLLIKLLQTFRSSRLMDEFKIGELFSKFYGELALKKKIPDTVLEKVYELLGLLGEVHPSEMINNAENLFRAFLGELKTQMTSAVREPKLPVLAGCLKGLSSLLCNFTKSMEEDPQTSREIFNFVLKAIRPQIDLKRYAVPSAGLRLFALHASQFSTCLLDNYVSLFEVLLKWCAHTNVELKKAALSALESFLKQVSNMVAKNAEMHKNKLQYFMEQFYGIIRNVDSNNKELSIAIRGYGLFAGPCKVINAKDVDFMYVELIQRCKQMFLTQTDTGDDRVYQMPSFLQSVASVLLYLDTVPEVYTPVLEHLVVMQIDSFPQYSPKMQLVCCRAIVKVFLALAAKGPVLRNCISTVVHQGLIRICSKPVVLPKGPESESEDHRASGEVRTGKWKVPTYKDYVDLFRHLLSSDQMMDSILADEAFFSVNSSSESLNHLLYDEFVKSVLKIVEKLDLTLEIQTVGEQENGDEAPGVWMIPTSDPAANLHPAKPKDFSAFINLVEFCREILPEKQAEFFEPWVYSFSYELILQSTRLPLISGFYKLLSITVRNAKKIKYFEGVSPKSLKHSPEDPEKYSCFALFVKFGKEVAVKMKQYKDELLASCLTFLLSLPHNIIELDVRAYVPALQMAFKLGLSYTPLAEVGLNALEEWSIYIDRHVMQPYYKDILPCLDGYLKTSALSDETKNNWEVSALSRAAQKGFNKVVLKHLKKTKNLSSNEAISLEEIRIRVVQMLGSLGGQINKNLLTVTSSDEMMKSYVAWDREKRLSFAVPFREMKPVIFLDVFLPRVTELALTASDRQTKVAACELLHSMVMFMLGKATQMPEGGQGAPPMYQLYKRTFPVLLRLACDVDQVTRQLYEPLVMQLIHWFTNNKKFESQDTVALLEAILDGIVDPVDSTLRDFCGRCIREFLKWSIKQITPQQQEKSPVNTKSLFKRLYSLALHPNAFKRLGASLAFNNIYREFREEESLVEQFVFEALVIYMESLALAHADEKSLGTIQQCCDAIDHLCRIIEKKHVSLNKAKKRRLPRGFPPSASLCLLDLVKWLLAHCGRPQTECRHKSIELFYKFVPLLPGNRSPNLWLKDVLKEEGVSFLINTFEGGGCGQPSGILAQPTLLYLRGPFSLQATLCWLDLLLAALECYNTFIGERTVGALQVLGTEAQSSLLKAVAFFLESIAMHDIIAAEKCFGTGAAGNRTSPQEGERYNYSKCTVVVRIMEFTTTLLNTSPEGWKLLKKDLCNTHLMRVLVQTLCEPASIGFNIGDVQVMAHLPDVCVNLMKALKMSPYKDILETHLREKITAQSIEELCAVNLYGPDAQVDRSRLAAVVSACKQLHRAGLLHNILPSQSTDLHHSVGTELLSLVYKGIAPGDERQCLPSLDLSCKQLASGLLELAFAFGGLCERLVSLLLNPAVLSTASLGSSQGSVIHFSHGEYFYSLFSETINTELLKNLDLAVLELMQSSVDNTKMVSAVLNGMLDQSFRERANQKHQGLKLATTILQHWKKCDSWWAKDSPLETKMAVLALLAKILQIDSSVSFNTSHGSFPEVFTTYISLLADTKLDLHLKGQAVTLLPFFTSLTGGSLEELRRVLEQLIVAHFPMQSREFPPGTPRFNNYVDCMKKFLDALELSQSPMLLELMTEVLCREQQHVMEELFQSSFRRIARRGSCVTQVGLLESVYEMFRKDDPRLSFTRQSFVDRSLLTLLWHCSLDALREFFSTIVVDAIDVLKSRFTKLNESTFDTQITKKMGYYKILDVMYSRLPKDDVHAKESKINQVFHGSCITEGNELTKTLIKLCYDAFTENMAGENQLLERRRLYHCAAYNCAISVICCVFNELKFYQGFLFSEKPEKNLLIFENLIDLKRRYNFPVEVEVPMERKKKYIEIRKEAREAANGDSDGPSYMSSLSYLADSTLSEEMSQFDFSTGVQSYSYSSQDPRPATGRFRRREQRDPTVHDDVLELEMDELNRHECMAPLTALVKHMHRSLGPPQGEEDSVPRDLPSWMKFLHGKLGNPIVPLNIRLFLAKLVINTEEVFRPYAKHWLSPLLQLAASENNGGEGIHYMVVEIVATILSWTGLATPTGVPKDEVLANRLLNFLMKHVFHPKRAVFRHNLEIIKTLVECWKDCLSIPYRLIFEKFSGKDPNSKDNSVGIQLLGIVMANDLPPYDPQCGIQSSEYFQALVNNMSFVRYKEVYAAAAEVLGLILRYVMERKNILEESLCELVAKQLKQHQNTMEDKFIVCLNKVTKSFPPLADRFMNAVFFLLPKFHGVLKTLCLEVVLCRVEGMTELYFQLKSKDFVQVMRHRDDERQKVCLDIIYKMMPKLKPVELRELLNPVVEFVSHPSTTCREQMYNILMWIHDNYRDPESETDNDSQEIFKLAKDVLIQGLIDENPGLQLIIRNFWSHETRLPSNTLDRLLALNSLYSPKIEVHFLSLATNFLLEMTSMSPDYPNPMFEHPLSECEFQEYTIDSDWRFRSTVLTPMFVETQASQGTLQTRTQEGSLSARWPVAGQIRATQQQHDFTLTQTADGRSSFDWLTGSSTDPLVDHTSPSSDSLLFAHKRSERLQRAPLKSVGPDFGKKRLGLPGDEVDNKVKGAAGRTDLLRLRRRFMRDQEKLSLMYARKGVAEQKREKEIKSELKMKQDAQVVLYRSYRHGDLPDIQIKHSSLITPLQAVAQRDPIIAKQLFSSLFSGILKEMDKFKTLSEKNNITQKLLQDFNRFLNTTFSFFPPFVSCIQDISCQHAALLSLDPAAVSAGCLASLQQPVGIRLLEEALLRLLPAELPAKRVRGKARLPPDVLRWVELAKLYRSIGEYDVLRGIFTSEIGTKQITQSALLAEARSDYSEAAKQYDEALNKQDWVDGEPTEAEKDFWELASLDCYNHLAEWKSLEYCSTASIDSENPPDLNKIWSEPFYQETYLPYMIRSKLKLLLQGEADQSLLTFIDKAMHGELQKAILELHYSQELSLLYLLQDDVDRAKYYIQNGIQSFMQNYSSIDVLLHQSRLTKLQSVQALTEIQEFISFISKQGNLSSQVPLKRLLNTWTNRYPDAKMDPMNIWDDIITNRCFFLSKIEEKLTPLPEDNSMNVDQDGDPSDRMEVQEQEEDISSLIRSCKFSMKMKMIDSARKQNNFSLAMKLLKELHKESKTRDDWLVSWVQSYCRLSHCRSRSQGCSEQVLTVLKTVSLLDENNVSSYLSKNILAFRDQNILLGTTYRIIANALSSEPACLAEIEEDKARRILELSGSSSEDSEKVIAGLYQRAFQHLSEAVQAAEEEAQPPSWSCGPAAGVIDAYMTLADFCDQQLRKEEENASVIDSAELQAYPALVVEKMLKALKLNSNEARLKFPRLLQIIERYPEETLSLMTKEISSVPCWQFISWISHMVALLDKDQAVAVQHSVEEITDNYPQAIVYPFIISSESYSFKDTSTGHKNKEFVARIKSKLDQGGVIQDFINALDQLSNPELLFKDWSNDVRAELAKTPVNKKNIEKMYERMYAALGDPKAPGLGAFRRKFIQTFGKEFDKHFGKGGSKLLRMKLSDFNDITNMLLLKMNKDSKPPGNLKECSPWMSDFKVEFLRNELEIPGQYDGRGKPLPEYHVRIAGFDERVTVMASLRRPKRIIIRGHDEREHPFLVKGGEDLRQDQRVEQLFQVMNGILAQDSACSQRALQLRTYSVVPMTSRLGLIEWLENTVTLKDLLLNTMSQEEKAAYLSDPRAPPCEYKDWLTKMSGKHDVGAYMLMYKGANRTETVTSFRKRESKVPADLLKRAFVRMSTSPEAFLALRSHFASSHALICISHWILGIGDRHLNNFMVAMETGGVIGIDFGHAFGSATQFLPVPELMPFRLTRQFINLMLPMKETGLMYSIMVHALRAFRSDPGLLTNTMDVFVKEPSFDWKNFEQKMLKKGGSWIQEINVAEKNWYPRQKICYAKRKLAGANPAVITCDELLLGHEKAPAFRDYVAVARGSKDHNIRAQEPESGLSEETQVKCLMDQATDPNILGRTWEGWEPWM

Target | log2 fold change [1] | log2 fold change [2] | log2 fold change [3] | log2 fold change [4] | log2 fold change [5] | log2 fold change [6] | log2 fold change [7] | log2 fold change [8] | log2 fold change [9] | log2 fold change [10]
PDAP1 (UniProt Q13442) | -0.026 | -0.01 | -0.064 | 0.069 | 0.04 | -0.043 | -0.267 (active) | 0.159 | -0.002 | -0.02
PRMT7 (UniProt Q9NVM4) | 0.058 | -0.006 | 0.018 | -0.02 | 0.001 | -0.013 | 0.013 | 0.003 | 0.045 | 0.009
PICALM (UniProt Q13492) | -0.004 | -0.004 | 0.037 | 0.04 | 0.014 | 0.004 | 0.098 | -0.021 | 0.009 | -0.061
PIR (UniProt O00625) | -0.023 | 0.098 | -0.005 | 0.025 | 0.019 | -0.055 | 0.205 | -0.024 | -0.006 | -0.028
PRKDC (UniProt P78527) | 0.132 | 0.014 | -0.009 | -0.058 | -0.062 | 0.063 | -0.12 | 0.097 | -0.007 | 0.048
PDS5A (UniProt Q29RF7) | 0.023 | 0.031 | 0.064 | -0.057 | -0.029 | 0.054 | -0.12 | -0.019 | 0.007 | 0.026
PHGDH (UniProt O43175) | -0.005 | -0.001 | -0.049 | 0.02 | -0.025 | 0.016 | 0.098 | -0.051 | -0.012 | -0.027
PKN1 isoform 2 (UniProt Q16512) | 0.013 | 0.049 | -0.006 | 0.013 | -0.009 | 0.024 | -0.055 | -0.483 (active) | 0.002 | -0.143
PPP2R3C (UniProt Q969Q6) | -0.081 | -0.094 | 0.094 | -0.244 | 0 | 0.071 | -0.392 (active) | 0.115 | 0.04 | 
PRKAR2A (UniProt P13861) | -0.01 | 0.033 | 0.055 | 0.011 | -0.013 | 0.009 | 0.065 | -0.26 (active) | -0.012 | -0.154
PRKCSH (UniProt K7ELL7) | 0.089 | 0.02 | -0.037 | 0.186 | -0.04 | 0.013 | 0.217 | -0.008 | -0.011 | -0.015
PFN1 (UniProt P07737) | -0.01 | -0.01 | 0.012 | 0.02 | 0.015 | 0.02 | -0.02 | 0.028 | -0.004 | -0.005
POLD1 (UniProt P28340) | 0.01 | 0.053 | -0.011 | -0.021 | -0.005 | 0.035 | 0.028 | -0.043 | 0.01 | 0.015
PRKCA (UniProt P17252) | 0.019 | -0.016 | 0.051 | -0.186 | -0.054 | 0.004 | 0.101 | -0.207 | -0.046 | 0.924 (active)
PRMT5 (UniProt O14744) | 0.006 | -0.008 | -0.007 | 0.02 | -0.007 | -0.009 | -0.067 | 0.017 | -0.032 | 0.015
PDXDC1 (UniProt Q6P996) | -0.005 | -0.02 | 0.008 | 0.03 | -0.059 | -0.004 | -0.031 | -0.067 | -0.005 | 0.015
PPP4R2 (UniProt Q9NY27) | -0.033 | 0.026 | -0.041 | 0.057 | -0.014 | -0.042 | 0.21 | 0.028 | -0.007 | 0.006
PI4KA (UniProt P42356) | 0.005 | 0.014 | 0 | 0.007 | -0.064 | 0.019 | -0.069 | 0.164 | 0.016 | 0.056
PCBP2 isoform 3 (UniProt Q15366) | -0.059 | -0.004 | -0.006 | -0.021 | -0.003 | 0.057 | -0.022 | -0.002 | -0.017 | -0.006
PELO (UniProt Q9BRX2) | 0 | 0.021 | 0.037 | -0.115 | -0.066 | -0.014 | 0.404 (active) | -0.183 | -0.001 | -0.018
PTPN1 (UniProt P18031) | 0.04 | -0.005 | 0.042 | -0.029 | -0.04 | 0.033 | -0.061 | -0.03 | 0.022 | 0.069
PHOSPHO2 (UniProt Q8TCD6) | -0.023 | -0.026 | 0.047 | 0.232 | 0.019 | 0.003 | -0.084 | 0.001 | -0.023 | 0.039
PTPN23 (UniProt Q9H3S7) | -0.008 | 0 | 0.003 | -0.006 | -0.042 | 0.026 | -0.017 | 0.007 | 0.008 | -0.001
PRIM1 (UniProt P49642) | -0.036 | 0.022 | 0.031 | -0.089 | -0.069 | 0.062 | -0.008 | -0.029 | -0.002 | 0.007
POC5 (UniProt Q8NA72) | -0.062 | -0.049 | 0.014 | 0.17 | 0 | -0.045 | 0.021 | -0.011 | -0.087 | -0.046
PHKA2 (UniProt P46019) | -0.065 | 0.053 | 0.072 | 0.059 | 0.021 | 0.024 | 0.009 | -0.084 | 0.002 | -0.058
PICALM (UniProt H0YEH1) | 0.05 | -0.094 | -0.018 | -0.008 | -0.011 | -0.014 | -0.54 (active) | 0.248 | 0.056 | 0.126
PTK2 (UniProt Q05397) | 0.017 | -0.091 | -0.015 | 0.352 | 0.145 | 0.044 | -0.001 | 0.056 | -0.023 | 0.039
PUS1 (UniProt Q9Y606) | 0.026 | 0.002 | 0.055 | -0.086 | -0.077 | 0.028 | -0.058 | -0.02 | 0.035 | -0.027
PITRM1 isoform 2 (UniProt Q5JRX3) | -0.026 | 0.001 | -0.01 | -0.018 | 0.127 | -0.008 | 0.07 | -0.048 | -0.021 | 0.007
